Hits are enriched below; roughly 4.5% of the tested compounds scored in any of these assays.
Rpn11 block = Rpn11 (PSMD14) deubiquitinase inhibitors, primary screen, biochemical, fluorescence polarization, uHTS. AID 588493, 2011. human 26S proteasome, Ub4-pepOG fluorescence polarization; 20S core pre-blocked with epoxomicin. hit rate 0.59% among 360,000. 26S proteasome non-ATPase regulatory subunit 14 (Homo sapiens), O00487. inhibition, % at 20 µM;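 active means inhibition at 20 µM, scaled to each plate's controls, above about 33%, limit read from the data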
Target sequence (O00487 whole entry, looked up): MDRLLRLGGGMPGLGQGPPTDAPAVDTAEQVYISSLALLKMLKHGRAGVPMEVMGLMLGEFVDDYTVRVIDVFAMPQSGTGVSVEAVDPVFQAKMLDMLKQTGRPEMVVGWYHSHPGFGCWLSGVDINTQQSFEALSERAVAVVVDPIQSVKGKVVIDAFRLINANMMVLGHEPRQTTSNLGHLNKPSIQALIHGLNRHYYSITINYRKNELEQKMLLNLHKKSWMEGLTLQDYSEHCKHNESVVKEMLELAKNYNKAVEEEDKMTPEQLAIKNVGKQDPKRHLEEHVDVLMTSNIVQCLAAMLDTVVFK
TPT1 inhibitor = Candida albicans TPT1 enzyme inhibitors, primary screen, biochemical, fluorescence polarization; recombinant caTPT1, FP RNA substrate dephosphorylation; inhibition, % at 5 µM; hit rate 0.81% among 300,000;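 active means inhibition above the mean of all tested compounds plus 3 SD, set per screening campaign, cut at about 24% in these data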;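 further: plate controls were DMSO alone for no effect and ferristatin control at 100 nM for full effect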
NR3A LBD binder = binders of NR3A ligand-binding domain, primary screen, biophysical, differential scanning fluorimetry, uHTS; NR3A LBD differential scanning fluorimetry, Tm shift; 0% = protein alone, 100% = glycine-bound protein; Tm shift relative to glycine control, % at 25 µM; AID 1259313, 2017; hit rate 2.5% among 340,000;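 active means melting temperature shift of at least 10% of the positive control shift, at one fixed dose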
ZTA DNA inh = counter-screen for EBNA-1 inhibitors: inhibitors of Epstein-Barr virus ZTA; ZTA-DNA binding, fluorescence polarization; inhibition, % at 11 µM; hit rate 0.15% among 320,000; in the data active means inhibition above about 33%
Target sequence (P03206 whole entry, looked up): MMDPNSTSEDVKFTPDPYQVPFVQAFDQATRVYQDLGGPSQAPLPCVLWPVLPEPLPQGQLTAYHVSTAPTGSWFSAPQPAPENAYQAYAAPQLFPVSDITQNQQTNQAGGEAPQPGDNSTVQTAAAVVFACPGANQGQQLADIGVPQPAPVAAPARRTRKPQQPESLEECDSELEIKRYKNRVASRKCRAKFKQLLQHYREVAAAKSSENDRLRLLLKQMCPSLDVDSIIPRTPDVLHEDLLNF
dFosB act = activators of delta FosB homodimer, primary screen, biochemical, fluorescence polarization, TAMRA-CDK5 oligo, single point; purified delta FosB; percent of positive-control signal above neutral wells; activation, % at 25 µM; Protein FosB (Mus musculus), P13346; hit rate 0.99% among 340,000;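 active means mean activation above about 17%, with every replicate also reaching it, limit read from the data, passing the limit was not always enough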
EBNA-1 inhibitor = EBNA-1 DNA-binding inhibitors, primary screen, biochemical, fluorescence polarization. inhibition, % at 14.8 µM. hit rate 0.34% among 300,000; in the data active means inhibition above about 28%
* marks the source's active call; other numbers are inactive results; · = not tested or not shown.

SMILES	Rpn11 block	TPT1 inhibitor	NR3A LBD binder	ZTA DNA inh	dFosB act	EBNA-1 inhibitor
O=C(Nc1ccc(S(=O)(=O)N2CCOCC2)cc1)c1cccc(Br)c1	-4	-1	31*	-4	-7	-7
NS(=O)(=O)c1ccc(CNc2ncnc3sccc23)cc1	6	4	-4	11	-1	11
N#C/C(=C\c1ccc(-c2ccccc2Cl)o1)C(=O)Nc1nc2ccccc2s1	15	13	18*	11	1	10
CC(C)Oc1ccccc1OC1(C)CCN(Cc2ccc(OC(F)(F)F)cc2)C1 (stereo unspecified)	4	·	·	·	·	·
Fc1cccc(NC(=S)NCCc2ccccc2)c1	-1	-3	28*	-28	3	-9
C/C(=N\N=C(/N)SC1CC(=O)N(c2ccc(Cl)cc2)C1=O)c1cccs1 (stereo unspecified)	-1	1	18*	3	-7	13
O=C(Nc1ccccc1)c1cc2ccc3ccccc3c2s1	4	-3	33*	-20	-10	3
O=C1C=CC(=Nc2ccc3c(c2)Cc2cc(F)ccc2-3)O1	-4	·	23*	·	-9	·
Cc1ccc(C)c(S(=O)(=O)N2CCCOC2CNC(=O)C(=O)NC2CC2)c1 (stereo unspecified)	-4	2	-3	-10	-4	-2
O=C(CN1CCCCCCC1)N/N=C/c1ccc(F)cc1F	0	1	24*	-7	-2	-15
CCc1ccc(-c2cc(C)no2)cc1S(=O)(=O)NCCCN1CCN(c2ccccc2)CC1	-13	-6	-4	0	-10	-3
CCCOC(=O)c1ccc(NC(=O)/C=C/c2cccs2)cc1	-4	-3	28*	4	-11	-5
CCCC1CC(C#N)N(N(C)C)C1=C(C#N)C#N (stereo unspecified)	0	0	-2	-10	-7	3
Cn1ccc2c(N3c4ccccc4CCc4ccccc43)cc3c(c21)C1CCC3C1 (stereo unspecified)	1	·	·	·	·	·
O=C(Nc1ccc(OCC(F)(F)C(F)F)c(C(F)(F)F)c1)c1ccccc1	-1	-5	27*	2	-13	1
Cc1cccc(C(=O)Nc2ccc(C(=O)N/N=C/c3cccnc3)cc2)c1	6	-1	-8	9	-4	9
O=C(Nc1cc(Cl)ccc1Cl)C1CC(=O)N(c2ccccc2)C1 (stereo unspecified)	-8	-1	-1	13	20*	-5
CC1CCC(NC(=O)C2CCC(CNc3c(N4CCCCC4)c(=O)c3=O)CC2)CC1 (stereo unspecified)	6	-2	-2	1	-7	-6
Cc1ccc2oc(C(=O)NCc3ccccc3)cc(=O)c2c1	-6	1	0	-2	15	-1
CCCN(CCC)Cc1c(C(=O)N/N=C/c2c[nH]c3ccccc23)nnn1-c1nonc1N	3	-1	22*	10	-29	-2
Cc1cc(C)c2cc3c(N)c(C(=O)N4CCOCC4)sc3nc2c1	5	-1	-1	-18	-11	6
CC(=O)Nc1cccc(NC(=O)Nc2ccc(C)c(Cl)c2)c1	0	-1	36*	4	-3	-2
COCCN(C(=O)COC(=O)c1cccc2ccccc12)c1c(N)n(Cc2ccccc2)c(=O)[nH]c1=O	-2	-2	6	-7	-8	-7
CC(/C=N/NC(=O)CSc1n[nH]c(=O)[nH]c1=O)=C\c1ccccc1	3	0	-3	-7	-13	-10
N#Cc1c(NC(=O)CSc2nc(-c3ccccc3)cc(C(F)(F)F)n2)sc2c1CCC2	-5	5	7	6	-3	-7
SMILES	Rpn11 block	TPT1 inhibitor	NR3A LBD binder	ZTA DNA inh	dFosB act	EBNA-1 inhibitor
C=CC(=O)Nc1cccc(Oc2ccnc(Nc3ccc(N4CCN(C)CC4)cc3)n2)c1	29	·	-13	·	66*	·
Cc1[nH]n(-c2ncc(-c3ccc(Cl)cc3)s2)c(=O)c1C(c1ccc(Cl)cc1)C(C#N)C#N (stereo unspecified)	19	-1	17*	-5	-21	-3
Cc1ccc(O)c(-c2cc(-c3cccc(Br)c3)n[nH]2)c1	-2	1	28*	8	-6	-15
CCOC(=O)c1cc[nH]c1CC(=O)NC	-5	-4	0	-2	1	6
COCCn1c(=NC(=O)c2nc3ccccc3s2)sc2cc(S(C)(=O)=O)ccc21	0	1	2	-12	-8	-8
CCCCc1nc(N2CCOCC2)c(C#N)c2c1COC(C)(C)C2	-3	-1	15*	-24	-6	-5
CC(=O)Nc1cccc(NC(=O)CSc2nnc(NC(=O)c3ccco3)s2)c1	5	2	11*	4	0	5
CC1(C)c2ccccc2N2CC(=O)N(CC(N)=O)C21C (stereo unspecified)	·	-36	1	-10	40*	9
Cc1ccc(NC(=S)N(Cc2cccs2)Cc2cc3cccc(C)c3[nH]c2=O)cc1	3	-1	15*	-6	4	-13
Cc1ccc(NC(=O)c2cc3cc(OC(F)(F)F)ccc3[nH]2)cc1	·	-2	1	-2	·	3
CN1CCN(NC(=O)COc2cccc(C(F)(F)F)c2)CC1	-3	-3	13*	11	-2	-5
COc1ccc(-c2n[nH]c(C)c2-c2cnn(-c3ccccc3)c2)c(O)c1C	-3	-1	24*	8	-4	9
O=S(=O)(CCc1ccccc1)CS(=O)(=O)CCc1ccccc1	-3	·	-2	·	0	·
COc1ccc(/C=N/NC(=O)CC(=O)N/N=C/c2ccc(OC)cc2)cc1	5	1	-1	14	7	8
COc1ccc(S(=O)(=O)N/N=C(/C)c2cccc(NC(=O)c3ccccc3Cl)c2)cc1	3	0	-11	1	0	-6
O=C(C1CCC(Cn2c(=S)[nH]c3ccccc3c2=O)CC1)N1CCOCC1 (stereo unspecified)	-3	-3	-1	0	-3	8
O=C(COC(=O)CNC(=O)c1sc2ccccc2c1Cl)Nc1cc(Cl)cc(Cl)c1	18	1	0	13	167*	1
O=C(/C=C/c1ccco1)Nc1ccc2nn(-c3ccccc3)nc2c1	34	13	14*	3	-13	11
COc1ccc(C(=O)/C=C/C(=O)N(Cc2ccccc2)C(C(=O)NC2CCCCC2)c2ccncc2)c(O)c1 (stereo unspecified)	3	0	17*	3	-2	-14
O=C(COC(=O)c1ccc(NS(=O)(=O)c2cccs2)cc1O)Nc1nc2ccccc2s1	15	-1	19*	7	-1	9
CC(=O)Nc1cccc(NC(=O)CSc2nc3c(c(=O)n(C)c(=O)n3C)n2C)c1	-2	0	1	21	5	-23
